# Reference: PubChem BioAssay (NCATS)
# Records with an inconclusive call do not appear. Where a call stands in place of a potency, no number is given. Unmarked numbers belong to inactive results. The source made the active and inactive calls. Calls come from the whole dose curve; as a rule, active = well fitted inhibition curve with a large enough effect; inconclusive = small, poorly fitted or top-dose-only effect; inactive = no such curve, though single readings can be large or run the other way.
# Tested on: Zika virus NS2B-NS3 protease (linked construct)
# Assay: Primary screen NINDS Rhodamine qHTS for Zika virus inhibitors (AID 1347160); note: nearly all actives have a fitted effect of over 55% in size
# Settings: purified NS2B-NS3 protease, Rhodamine110 substrate fluorescence; series mostly up to 57.1 µM
# How it was run: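 Aprotinin served as in-plate control. Conditions: 25 nM linked NS2B-NS3, pH 8.0 Tris buffer, titrated compounds, 15 min preincubation and 15 min reaction with 1.5 microM Rhod110 substrate at room temperature.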
SMILES,"activity change, negative = inhibition",Potency
CCC/C=C/C(=O)O[C@H]1CC(C)(C)CC2[C@@]13[C@H](O)C[C@]1(C)[C@@]2(CCC2[C@@]4(C)CC[C@H](O[C@@H]5O[C@H](C(=O)O)[C@@H](O)[C@H](O[C@@H]6O[C@H](CO)[C@H](O)[C@H](O)[C@H]6O[C@@H]6O[C@@H](C)[C@H](O)[C@@H](O)[C@H]6O[C@@H]6OC[C@](O)(CO)[C@H]6O)[C@H]5O[C@@H]5O[C@H](CO)[C@H](O)[C@H](O)[C@H]5O)C(C)(C)C4CC[C@]21C)O[C@H]3O (stereo not given in full),-24.8% [at 10.7 µM],–
COc1cc(N2CCC(O)CC2)ccc1Nc1nc(Nc2ccccc2S(=O)(=O)C(C)C)c2[nH]cnc2n1,–,inactive
Cc1cccc(N2CCN(C(=O)c3cc(S(=O)(=O)N(C)C)ccc3N3CCCC3)CC2)c1C,–,inactive
CC1=C(c2ccc(NC(=O)c3c(F)cccc3F)cc2)CN(c2nccs2)CC1,–,inactive
COCC(=O)NC/C=C/c1ccc2ncnc(Nc3ccc(Oc4ccc(C)nc4)c(C)c3)c2c1,–,inactive
CC(C)(CNC(=O)c1cccc(-c2noc(C(F)(F)F)n2)c1)c1coc(-c2ccccc2)n1,–,inactive
CN(C)CC1CCn2c(c(C3=C(c4cn(C)c5ccccc45)C(=O)NC3=O)c3ccccc32)C1 (stereo not given),–,inactive
O=C(Nc1ccc(-n2nc(C(F)(F)F)cc2C(F)(F)F)cc1)c1ccncc1F,–,inactive
CC(=O)c1ccc2c(c1)[C@H](NC(=O)c1ccc(F)c(Cl)c1)[C@H](O)C(C)(C)O2,–,inactive
O=C(Nc1ccccc1Br)NC1CCN(c2ccc(C(F)(F)F)cn2)C1 (stereo not given),–,inactive
